From PubChem BioAssay
Most compounds without a hit are left out; they make up all but 19% or so of the library.
S-ASM inh – inhibitors of human secretory acid sphingomyelinase; placental ASM, HMU-PC fluorogenic substrate, 60 min; Potency, µM (doses to about 57.5 µM), actives largely listed as inhibitors; 0.006% of 340,000 active
Target sequence (P17405 47-631 limits assumed): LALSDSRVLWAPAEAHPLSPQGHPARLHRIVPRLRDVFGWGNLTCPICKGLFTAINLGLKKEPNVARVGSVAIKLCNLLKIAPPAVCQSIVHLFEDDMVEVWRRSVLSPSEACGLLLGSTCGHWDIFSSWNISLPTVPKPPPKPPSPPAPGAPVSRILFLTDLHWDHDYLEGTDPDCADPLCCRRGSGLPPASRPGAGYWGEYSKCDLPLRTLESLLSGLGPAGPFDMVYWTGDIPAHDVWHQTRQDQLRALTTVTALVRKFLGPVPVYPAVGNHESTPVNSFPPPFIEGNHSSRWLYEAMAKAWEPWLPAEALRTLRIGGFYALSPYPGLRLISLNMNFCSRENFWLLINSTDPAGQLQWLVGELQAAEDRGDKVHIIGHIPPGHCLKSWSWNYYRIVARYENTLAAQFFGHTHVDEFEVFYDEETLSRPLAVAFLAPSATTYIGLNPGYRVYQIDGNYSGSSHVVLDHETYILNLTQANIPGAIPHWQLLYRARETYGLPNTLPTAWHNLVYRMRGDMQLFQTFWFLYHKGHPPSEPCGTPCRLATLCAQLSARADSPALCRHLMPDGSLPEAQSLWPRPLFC
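Fluorogenic HMU-PC substrate (9 uM final) is turned over by placental ASM in 60 min at 37 C after a 10 min compound preincubation. Reaction ended by alkaline stop (pH 10), with fluorescence read at 386/447 nm.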
IL-1B inflam inh – inflammasome signaling inhibition, IL-1 beta readout. THP-1 LPS/ATP IL-1B secretion, AlphaLISA, 16 h; hits give low values. activity change, % at 57.5 µM. 4.7% of 360,000 active; in the data active means activity change below about -50%; inconclusive means mostly about -30% to -49%
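Secreted IL-1B measured by AlphaLISA bead assay after 16 h compound exposure of THP-1 cells; compounds (final up to 57.5 uM) added 1 h before LPS (250 ng/mL) and ATP (1.25 mM) stimulation; lower signal means less secretion.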
HepG2 viability – HepG2 cytotoxicity, counter-screen for TGF-b inhibitors; HepG2 CAGA-GFP viability, ATP luminescence, 18 h; Potency, µM (series often up to 46.1 µM), usual class: cytotoxic; 0.76% of 410,000 active
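CellTiter-Glo luminescence gave cytotoxicity after 18 hours at 37 degrees C. The cells were HepG2 CAGA-GFP in 1% FBS DMEM, stimulated with 500 pg/mL TGF-beta after compound addition. %Activity was normalised to no-cell wells (complete cell-killing) and DMSO (no toxicity), and curves were fitted and classified.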
DT40 TDP1 no CPT – qHTS for Inhibitors of human tyrosyl-DNA phosphodiesterase 1 (TDP1): qHTS in cells in absence of CPT; 15% of 420,000 active; DT40 Tdp1-/- hTDP1 cells, no CPT, ATP luminescence, 48 h; AID 686978, 2013; Potency, µM (titrated, usually from 46.2 µM), actives largely listed as inhibitors; further: nearly all actives have a fitted effect of over 55% in size
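A cellular qHTS used chicken DT40 cells lacking endogenous Tdp1 but carrying stably transfected human TDP1. Compounds were applied without camptothecin, and cell growth kinetics were judged by ATP-dependent luminescence after ≥48 hr.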
DT40 TDP1 CPT – DT40-hTDP1 cell growth loss with CPT; Potency, µM (top dose mostly 46.2 µM), usual class: inhibitors; AID 686979; 12% of 420,000 active; chicken DT40 Tdp1-/-;hTDP1 cells + 20 nM CPT, ATP luminescence, 48 h; further: nearly all actives have a fitted effect of over 55% in size
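Chicken DT40 Tdp1-/- cells complemented with human TDP1, 400 cells/well, exposed to compounds plus 20 nM camptothecin for at least 48 h at 37 C; viability read as ATP content by CellTiter-Glo luminescence.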
TGFb inhibitor – TGF-b pathway inhibition; Potency, µM (titrated, usually from 46.1 µM), actives largely listed as inhibitors; AID 588855; HepG2 CAGA-GFP TGF-b/SMAD3 reporter, GFP fluorescence, 18 h; TGF-beta stimulated, 500 pg/mL final; 1.2% of 410,000 active; further: nearly all actives have a fitted effect of over 65% in size
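TGF-beta reporter screen: HEPG2 CAGA-GFP, 1% FBS, 500 pg/mL TGF-beta final, 18 h; per-cell GFP summed per well; curves fitted and categorized by class.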
Numbers stand for hits; - = inactive; ? = inconclusive; . = no result given; ! = a repeat was not active. Unless noted, the call rests on the fitted dose curve; in most records, active means well fitted curve in the direction sought with a large enough effect; inconclusive means small, poorly fitted or top-dose-only effect, or another doubt; inactive means no such curve, though single readings can be large; an effect the other way counts as inactive or inconclusive.

SMILES	S-ASM inh	IL-1B inflam inh	HepG2 viability	DT40 TDP1 no CPT	DT40 TDP1 CPT	TGFb inhibitor
CC(C)COC(=O)Nc1nnc(Cc2ccccc2)s1	-	-	-	9.2µM	?	?
O=C(c1ccc2c(=O)n3c(nc2c1)CCCCC3)N1CCN(c2ccccc2F)CC1	-	-	-	?	-	-
CCc1nn(CC(=O)N2CCN(c3cccc(C)c3C)CC2)c(=O)c2cc3sccc3n12	.	.	-	-	-	?
Nc1ncnc(N2CCc3ccccc32)c1[N+](=O)[O-]	-	-	-	7.3µM	5.8µM	-
O=C(c1ccccc1)N1CCN(CC(O)COC2CCCCC2)CC1 (stereo not given)	-	-	-	-	-	-
C#CCNC(=O)C[C@@H]1C[C@@]2(C(=O)OC)CC(C)(C)CC=C2N(Cc2cccc3ccccc23)C1=O	.	-	.	18µM	16µM	.
CC1Cc2cc(S(=O)(=O)NCCC(=O)N(C)Cc3ccccc3)ccc2N1C(=O)C1CC1 (stereo not given)	-	-	-	?	?	-
C/C(=N\NC(=O)c1ccc(C)cc1C)c1ccc2c(c1)Nc1ccccc1S2	.	-	-	16µM	?	-
O=[N+]([O-])c1cc(CN2CCN(c3ccccc3)CC2)c(O)c2ncccc12	-	-	-	4.11µM	2.06µM	?
S=c1[nH]nc(Cn2cnc3ccccc32)n1-c1ccccc1Cl	-	-	-	-	-	-
Cc1cccc(NC(=O)CNC(=O)Cn2ncc(Cl)c(Cl)c2=O)c1C	-	-100	-	9.2µM	12µM	?
c1nc(NC2CCCCCC2)c2[nH]cnc2n1	-	-	-	23µM	10µM	-
Cc1ccc(S(=O)(=O)Nc2nc(C)c(C(=O)N/N=C/c3ccccc3)s2)cc1	-	-	-	-	-	-
CCOc1ccc(NC(=O)c2sc(N3CCOCC3)nc2-c2ccccc2)cc1	-	-	-	23.1µM	?	-
O=C(Nc1nc(=O)n(C(=O)C2CC2)s1)c1ccccc1	-	?	-	23µM	21µM	?
C[C@@H]1CN([C@H](C)CO)C(=O)c2cc(Br)cnc2O[C@@H]1CN(C)C(=O)Nc1cccc(F)c1	.	-	-	-	-	-
COc1ccc(C(=O)COC(=O)C(Cc2c[nH]c3ccccc23)NC(=O)c2ccc(C(C)(C)C)cc2)cc1 (stereo not given)	.	.	-	13µM	18µM	-
CCc1nnc(NC(=O)CSc2nc3[nH]ncc3c(=O)[nH]2)s1	-	-	-	-	-	-
CCOc1ccc(NC(=O)CSc2nc(-c3cccs3)cc(C(F)(F)F)c2C#N)cc1	.	.	-	-	-	-
O=C(OCc1ccccc1)N1CCC2CC1c1ccc(N3CCNCC3)cc12 (stereo not given)	.	-	-	7.3µM	9.2µM	-
CCOc1ccc(Cn2c(CNS(=O)(=O)c3cccc(Cl)c3)nc3cccnc32)cc1	.	.	-	?	?	-
COc1ccc(C(=O)c2ccc(OC)c(OC)c2)cc1OC	-	-	-	?	?	?
COc1cccc(NC(=O)C2(C)CCCN2C(=O)C(C)C)c1OC (stereo not given)	.	-	-	-	-	-
CC(=O)c1ccc(-n2c(SCC(=O)c3c[nH]c4ccccc34)nc3ccccc3c2=O)cc1	-	?	-	12µM	21µM	-
COc1ccc(-c2cc3c(c4c2ccn4C)C2CCC3O2)cc1OC (stereo not given)	.	-	-	?	-	-
SMILES	S-ASM inh	IL-1B inflam inh	HepG2 viability	DT40 TDP1 no CPT	DT40 TDP1 CPT	TGFb inhibitor
O=C(Nc1ccc(Oc2ccccc2)cc1)C1CCN(S(=O)(=O)c2ccccc2)CC1	.	.	-	9.2µM	?	-
CS(=O)(=O)Nc1cccc(-c2ccc3ncnc(Nc4ccc(F)cc4)c3c2)c1	.	.	.	?	18µM	.
COc1ccc2[nH]c(C(=O)N/N=C/c3ccc(OC)c(O)c3)cc2c1	-	-	-	1.3µM	1.2µM	-
Cc1ccc(C#CC[N+]2(CC#Cc3ccc(C)cc3)CCCCC2)cc1	-	-86.0	-	0.0291µM	0.461µM	20µM
CC(=O)Nc1nc2c(s1)CCc1ccccc1-2	-	-	-	-	-	-
CCN(CC)S(=O)(=O)c1ccc(O)c(C(=O)OCC(=O)N2CCCC2)c1	-	-	-	-	-	-
Cc1ccc(NC(=O)CN2C(=O)COc3ccc(S(=O)(=O)NC4CCCC4)cc32)cc1N(C)C	.	.	-	?	-	-
CCOC(=O)C1(Cc2cccc(OC)c2)CCN(Cc2cccc3cnccc23)CC1	-	-	-	?	18µM	-
CCCCCCN=C1CC(C)(C)CC(=O)/C1=C(/O)CCC	-	?	-	16µM	?	?
Cc1ccc(NC(=O)c2sc(Cl)nc2-c2ccccc2)cc1	-	-	-	?	?	-
CN1CCN(C2=Nc3ccccc3Sc3ccc(Cl)cc32)CC1	.	.	.	11µM	?	.
CC1CC(C)CN(C(=O)CN2C(=O)NC3(CCCCCCC3)C2=O)C1 (stereo not given)	-	-	-	-	-	-
O=C(Nc1ccc(Cl)cc1)N1CCCN(Cc2ccc(F)cc2)C1	-	?	11µM	21µM	23µM	?
COc1ccc2c(c1)Cc1sc(NC(=O)c3ccccc3)nc1-2	-	-	-	?	?	-
CC(C)CC(NC(=O)C1CCC(C)CC1)C(=O)NCc1ccccn1 (stereo not given)	-	-	-	?	-	-
COc1ccc(C(=O)NCC(=O)N/N=C(\C)Cc2ccccc2)cc1	-	-	-	-	-	-
CNCCC=C1c2ccccc2CCc2ccccc21	-	-64	-	21µM	9.2µM	-
COc1ccc(C(=O)CN2C(=O)NC3(CCc4ccccc43)C2=O)cc1 (stereo not given)	-	-	-	-	-	-
Cc1cccn2c(=O)c(/C=C(\C#N)C(=O)NC3CCS(=O)(=O)C3)c(Oc3ccccc3Cl)nc12 (stereo not given)	-	-	-	20.6µM	?	?
Cc1cccc(C)c1NC(=O)C(c1ccnc2ccccc12)n1c(=O)c(-c2ccccc2)nc2ccccc21 (stereo not given)	.	-	.	15µM	?	.
C=CCOc1cc(Cl)ccc1C(=O)NCCN(CC)CC	.	.	.	-	-	.
CCOC(=O)c1c(-c2ccccc2)oc2ccc(NS(=O)(=O)c3cc(C)c(C)cc3C)cc12	.	.	-	10µM	18µM	?
CCN(CC)c1ccc(NC(=O)C(C)C)cc1	-	-	-	-	-	?
COCCCNC(=S)N/N=C/c1cccc(OC)c1O	-	-	-	0.65µM	0.82µM	?
